Experimental findings from ChEMBL document CHEMBL1961873, “Compounds: GSK PKIS; Assays: Nanosyn kinase panel” (2012) are described below.

Test [1] deals with Serine/threonine-protein kinase PAK 6 (Homo sapiens) (UniProt Q9NQU5). As to conditions: at 1 µM.
Test [2] concerns Tyrosine-protein kinase ABL1 (Homo sapiens), P00519 [E255K]. The settings on record: at 0.1 µM.
Test [3] shares this test system. As to conditions: at 1 µM.
Test [4] relates to Tyrosine-protein kinase ABL1 (Homo sapiens), P00519 [H396P]. As to conditions: at 0.1 µM.
The test system is the same in test [5]. As to conditions: at 1 µM.
The subject of test [6] is Tyrosine-protein kinase ABL1 (Homo sapiens), P00519 [M351T]. The settings on record: at 0.1 µM.
Test [7] has the same test system. The settings on record: at 1 µM.
Test [8] has as its system Tyrosine-protein kinase ABL1 (Homo sapiens), P00519 [Q252H]. As to conditions: at 0.1 µM.
For test [9] the test system is unchanged. As to conditions: at 1 µM.
Test [10] concerns Tyrosine-protein kinase ABL1 (Homo sapiens), P00519 [T315I]. The settings on record: at 0.1 µM.

Serine/threonine-protein kinase PAK 6 (Homo sapiens), sequence (Q9NQU5 whole entry, looked up): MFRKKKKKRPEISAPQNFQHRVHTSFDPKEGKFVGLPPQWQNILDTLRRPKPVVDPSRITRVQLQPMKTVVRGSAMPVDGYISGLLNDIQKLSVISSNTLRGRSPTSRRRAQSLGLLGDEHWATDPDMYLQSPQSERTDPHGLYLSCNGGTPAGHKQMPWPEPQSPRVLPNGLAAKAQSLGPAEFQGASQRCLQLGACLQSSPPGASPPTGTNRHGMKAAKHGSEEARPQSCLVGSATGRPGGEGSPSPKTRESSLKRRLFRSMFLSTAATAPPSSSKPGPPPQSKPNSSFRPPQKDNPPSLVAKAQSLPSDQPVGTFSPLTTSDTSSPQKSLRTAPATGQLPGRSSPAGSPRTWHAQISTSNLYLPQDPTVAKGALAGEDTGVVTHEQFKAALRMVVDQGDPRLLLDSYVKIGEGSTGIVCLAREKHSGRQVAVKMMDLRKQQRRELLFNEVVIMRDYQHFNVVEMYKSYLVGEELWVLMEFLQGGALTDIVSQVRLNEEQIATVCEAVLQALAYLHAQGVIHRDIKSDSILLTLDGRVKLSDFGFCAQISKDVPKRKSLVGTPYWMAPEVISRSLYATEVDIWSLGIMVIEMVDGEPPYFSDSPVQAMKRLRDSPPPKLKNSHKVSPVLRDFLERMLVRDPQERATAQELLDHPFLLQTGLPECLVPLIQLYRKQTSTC

With `NS(=O)(=O)c1ccc(Nc2ncc(-c3ccccc3)o2)cc1`, the inhibition (in general, the change of the read-out against control, counted positive when it falls) is 8.68% in [1]; 4.6% in test [2]; 17.8% in [3]; 8.3% in test [4]; 39.3% in test [5]; 3.46% in test [6]. The inhibition in test [7] worked out at 40.1%; in [8] it was 4.58%; in test [9], 28.1%; in [10] it was 3.72%.
Take `CCNC(=O)O[C@H]1CN[C@H](C#Cc2cc3ncnc(Nc4ccc(OCc5cccc(F)c5)c(Cl)c4)c3s2)C1`: the inhibition is 4.55% in test [1]; 4.1% in [2]; 2.82% in test [3]; 3.17% in [4]; 2.6% in [5]; 2.39% in test [6]. Further, the inhibition amounted to 0.66% in test [7], 2.61% in test [8], 2.16% in test [9] and 1.66% in [10].
For `COC(=O)Nc1nc2ccc(S(=O)(=O)c3ccc(NC(=O)Nc4cc(C(F)(F)F)ccc4F)cc3)cc2[nH]1`, the inhibition was -4.19% in test [1]; 1.6% in [2]; -0.55% in [3]; 2.6% in test [4]; -0.47% in test [5]; 0.84% in [6]. The inhibition in test [7] is 3.17%; in test [8] it was 2.16%; in test [9] it was 4.69%; in test [10], 2.49%.
On to `CCOc1ccc2c(-c3ccnc(Nc4cccc(C(F)(F)F)c4)n3)cnn2n1`, for which the inhibition is -3.51% in test [1]; 2.13% in [2]; 4.02% in test [3]; 2.46% in test [4]; 4.74% in [5]; 0.25% in [6]. Besides, the inhibition in test [7] is 1.69%; in test [8], 2.99%; in test [9], 3.05%; in test [10], -0.14%.
Regarding `Nc1nc(-c2ccc(F)cc2)c(-c2ccc3ncccc3n2)s1`, the inhibition in test [1] is -1.32%; in test [2], 6.26%; in [3] it was 16.1%; in test [4] it was 6.76%; in test [5], 24.2%; in [6] it was 2.61%. Moreover, the inhibition in test [7] worked out at 20.2%; in test [8] it was 6.38%; in test [9], 25.9%; in test [10], 5.1%.
With `c1cc(-c2cnn3nc(N4CCOCC4)ccc23)nc(NC2CC2)n1`, the inhibition in test [1] is 6.8%; in [2] it was 2.12%; in test [3], 3.25%; in test [4], 3.02%; in test [5] it was 5.18%; in test [6], 3.02%. Besides, the inhibition in test [7] turned out to be 4.81%; in test [8], 2.61%; in [9] it was 6.62%; in test [10], 2.17%.
For `N#Cc1c(NC(=O)c2ccc(F)cc2)sc2c1CCCC2`, the inhibition in [1] is -6.51%; in test [2] it was 0.33%; in test [3], 1.93%; in [4], -0.63%; in [5], 0.11%; in test [6] it was -1.3%. Further, the inhibition in test [7] was found to be 2.69%; in test [8], 1.76%; in test [9], 2.3%; in test [10], 1.04%.
`N#Cc1c(NC(=O)CN2CCOCC2)sc2c1CCCC2`: the inhibition in test [1] was -4.27%; in [2] it was 3.47%; in test [3] it was 4.25%; in test [4] it was 2.48%; in test [5], 5.61%; in test [6] it was 1.25%. The inhibition amounted to 4.91% in test [7], 1.82% in [8], 4.61% in test [9] and 2.58% in test [10].
In the case of `COc1ccc(-c2nn3ncccc3c2-c2ccnc(Nc3ccc4c(c3)OCCO4)n2)cc1`, the inhibition in test [1] was -1.85%; in test [2] it was -0.56%; in test [3], 13.9%; in [4] it was 3.27%; in test [5], 34.6%; in test [6], 20.9%. Also, the inhibition was 63.3% in test [7], 11.9% in test [8], 55% in [9] and 2.65% in test [10].
Regarding `Nc1ncc(-c2cccc(S(N)(=O)=O)c2)c2scc(-c3ccc(F)c(Cl)c3)c12`, the inhibition in test [1] was -1.87%; in test [2] it was 35.4%; in test [3] it was 84.7%; in [4], 69.4%; in test [5], 93.5%; in test [6], 64.2%. In addition, the inhibition amounted to 93.9% in [7], 55.3% in test [8], 91.4% in [9] and 5.83% in test [10].
Take `CS(=O)(=O)CCNCc1coc(-c2ccc3ncnc(Nc4ccc(OCc5ccccc5)cc4)c3c2)c1`: the inhibition was -4.66% in [1]; 1.64% in test [2]; 0.28% in test [3]; 4.11% in test [4]; 4.46% in [5]; 1.21% in test [6]. Moreover, the inhibition is 1.86% in [7], 2.14% in test [8], 4.18% in test [9] and 1.94% in [10].
In the case of `Cc1cccc2c1NC(=O)/C2=N\Nc1ccc(S(N)(=O)=O)cc1`, the inhibition in test [1] came to 7.35%; in test [2], 1.51%; in test [3], 6.03%; in [4], 6.45%; in test [5], 7.83%; in [6] it was 0.61%. In addition, the inhibition in test [7] was 7.81%; in [8], 2.71%; in test [9], 7.61%; in test [10], 2.54%.
As to `COc1ccc(-c2oc3ncnc(N)c3c2-c2ccc(NC(=O)Nc3cc(C(F)(F)F)ccc3F)cc2)cc1`, the inhibition in test [1] worked out at 11%; in test [2] it was 3.15%; in test [3], 22.9%; in [4], 10.3%; in [5], 58.2%; in test [6] it was 34.6%. Besides, the inhibition turned out to be 76.4% in test [7], 33.6% in [8], 76.2% in [9] and 21.9% in test [10].
Consider `Clc1ccc(-c2nn3ncccc3c2-c2ccnc(Nc3ccccc3)n2)cc1`, for which the inhibition in test [1] is 1.5%; in test [2], 2.58%; in test [3], 8.98%; in test [4], 4.63%; in test [5] it was 20.5%; in [6], 10.4%. In addition, the inhibition in test [7] stood at 45.8%; in [8] it was 5.9%; in test [9], 36.2%; in test [10], 6.6%.
As for `CNC(=O)c1cc(-c2ccc(F)cc2)cc(-c2ccc(S(=O)(=O)N3CCCC3)cc2)c1N`, the inhibition in test [1] was -8.22%; in test [2], 2.54%; in test [3], 2.4%; in test [4], 3.29%; in test [5], 3.32%; in test [6], 0.22%. Besides, the inhibition in test [7] was 0.79%; in test [8], 1.67%; in [9], 1.16%; in test [10], 2.5%.
